Experimental data published in PubChem BioAssay (NCI).
This is part of a sample that, as a whole, favours compounds with a hit. Of some 79,000 tested, about 15% had one in any assay. Calls of active or inactive are those of the source. Cut-off read from the data, not from the text of the source: active = growth inhibition above about 70%; inactive = the rest.

What was measured:
[1] = NCI Yeast Anticancer Drug Screen. Data for the mec2-1 strain (AID 157); details: S. cerevisiae mec2-1 strain, active compounds read high
Procedure, shortened: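 Growth inhibition is read against vehicle-treated controls after compound exposure of the mec2-1 yeast strain, which is defective in DNA damage repair or cell cycle control.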

[2] = NCI Yeast Anticancer Drug Screen. Data for the rad14 strain (AID 159);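 note: 0% = growth of vehicle-treated control cultures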; details: S. cerevisiae rad14 strain growth inhibition, active compounds read high
Procedure, shortened: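 Here, inhibition of yeast growth was measured after compound exposure, using a strain with a genetic defect in DNA damage repair and vehicle-treated cultures as the reference.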

[3] = NCI Yeast Anticancer Drug Screen. Data for the sgs1 mgt1 strain (AID 161);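 note: 0% = growth of cultures given vehicle only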; details: S. cerevisiae sgs1 mgt1 strain, active compounds read high
Procedure, shortened: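 Growth of a repair-deficient yeast mutant was monitored after compound treatment and expressed as inhibition relative to vehicle-treated cultures.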

[4] = NCI Yeast Anticancer Drug Screen. Data for the CLN2oe strain (AID 163);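 note: 0% = growth of vehicle-only control cultures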; details: S. cerevisiae CLN2oe strain, active compounds read high
Procedure, shortened: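 Compound-treated yeast; growth vs vehicle ctrl = % inhibition. Genetically altered strain (cell-cycle control).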

[5] = NCI Yeast Anticancer Drug Screen. Data for the cln2 rad14 strain (AID 165);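 note: 0% = growth equal to vehicle treated cultures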; details: S. cerevisiae cln2 rad14 strain, active compounds read high
Procedure, shortened: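 Growth inhibition, relative to vehicle-treated controls, is the read-out. The test organism is a yeast strain with defined genetic alterations, cln2 rad14.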

[6] = NCI Yeast Anticancer Drug Screen. Data for the bub3 strain (AID 167); details: S. cerevisiae bub3 mutant strain, active compounds read high
Procedure, shortened: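 Whole-cell yeast assay. The mutant strain was incubated with compounds, and growth inhibition was determined by comparison with vehicle-treated cells.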

[7] = NCI Yeast Anticancer Drug Screen. Data for the sgs1 strain (AID 173);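 note: 0% = growth of vehicle-only control cultures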; details: S. cerevisiae sgs1 mutant, active compounds read high
Procedure, shortened: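 Compounds applied to genetically altered yeast; growth compared with vehicle-treated cultures to give % inhibition.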

[8] = NCI Yeast Anticancer Drug Screen. Data for the mlh1 rad18 strain (AID 175); details: S. cerevisiae mlh1 rad18 strain growth inhibition, active compounds read high
Procedure, shortened: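 Cells of a genetically altered yeast strain, deficient in DNA damage repair, were treated with compound. Their growth was then compared with that of vehicle-treated cultures to give inhibition.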

[9] = NCI Yeast Anticancer Drug Screen. Data for the rad18 strain (AID 177); details: S. cerevisiae rad18 mutant growth inhibition, active compounds read high
Procedure, shortened: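 Compounds are applied to a repair-deficient yeast strain, and growth is compared with that of vehicle-treated cultures to give percent inhibition.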

[10] = NCI Yeast Anticancer Drug Screen. Data for the rad52 strain (AID 147);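 note: 0% = growth of vehicle-treated control cultures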; details: S. cerevisiae rad52 mutant growth inhibition, active compounds read high
Procedure, shortened: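 DNA repair-defective yeast; compound exposure; growth scored against vehicle controls.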

[11] = NCI Yeast Anticancer Drug Screen. Data for the wt1 strain (AID 149);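 note: 0% = growth of vehicle-treated wt1 cultures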; details: S. cerevisiae wt1 strain (SPY 50644) growth inhibition, active compounds read high
Procedure, shortened: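 Measured: growth of wt1 yeast under compound versus vehicle treatment, reported as inhibition.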

[12] = NCI Yeast Anticancer Drug Screen. Data for the rad50EPP+ strain (AID 151);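 note: 0% = growth of vehicle-treated control cultures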; details: S. cerevisiae rad50 mutant strain, active compounds read high
Procedure, shortened: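 rad50EPP+ yeast treated with test compounds. Readout: growth vs vehicle control.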

[13] = NCI Yeast Anticancer Drug Screen. Data for the mgt1 strain (AID 153); details: S. cerevisiae mgt1 mutant growth inhibition, active compounds read high
Procedure, shortened: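 Growth inhibition relative to vehicle controls was scored for the mgt1 yeast strain after compound exposure.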

[14] = NCI Yeast Anticancer Drug Screen. Data for the rad50 strain (AID 155);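 note: 0% = growth of vehicle-only cultures of the same strain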; details: S. cerevisiae rad50 strain growth inhibition, active compounds read high
Procedure, shortened: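 Growth of the mutant yeast was measured after compound exposure and referenced to vehicle-treated cultures.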

[15] = NCI Yeast Anticancer Drug Screen. Data for the wt2 strain (AID 169);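 note: 0% = growth of vehicle-treated yeast cultures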; details: S. cerevisiae wt2 strain growth inhibition, active compounds read high
Procedure, shortened: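 Compound exposure of yeast; growth compared with vehicle controls; inhibition reported.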

[16] = NCI Yeast Anticancer Drug Screen. Data for the mlh1 strain (AID 171);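 note: 0% = growth of vehicle-treated control cultures of the same strain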; details: S. cerevisiae mlh1 strain growth inhibition, active compounds read high
Procedure, shortened: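 Compounds are applied to a genetically altered yeast strain, and its growth is compared with that of vehicle-treated cultures to give percent inhibition.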

[17] = at 5.0 µM (retest, dose inferred, filed as 0.5)
[18] = at 50.0 µM (retest, dose inferred, filed as 5.0)

Measured: growth inhibition

Cc1ccc2nc(-c3cccc([N+](=O)[O-])c3)oc(=O)c2c1
inactive: [1]; [17] 39% | [1]; at 11.0 µM -62% | [1]; at 33.0 µM -53% | [1]; at 50.0 µM 11.8% | [1]; at 100.0 µM -70% | [2]; at 1.2 µM -10% | [2]; at 3.7 µM -6% | [2]; at 11.0 µM -4% | [2]; at 33.0 µM -19% | [2]; at 100.0 µM -16% | [3]; [17] -14% | [3]; [18] 33% | [3]; at 50.0 µM 27.6% | [4]; at 1.2 µM 15% | [4]; at 3.7 µM 22% | [4]; at 11.0 µM 20% | [4]; at 33.0 µM 9% | [4]; at 100.0 µM 8% | [5]; [17] 43% | [5]; [18] 59% | [5]; at 50.0 µM 13.2% | [6]; at 1.2 µM -23% | [6]; at 3.7 µM -23% | [6]; [17] 33% | [6]; at 11.0 µM -24% | [6]; at 33.0 µM -5% | [6]; at 50.0 µM 53.7% | [6]; at 100.0 µM -36% | [7]; at 1.2 µM -20% | [7]; at 3.7 µM -16% | [7]; at 11.0 µM -19% | [7]; at 33.0 µM -18% | [7]; at 100.0 µM -11% | [8]; [17] 34% | [8]; [18] 67% | [8]; at 50.0 µM 14.7% | [9]; at 1.2 µM -14% | [9]; at 3.7 µM -4% | [9]; at 11.0 µM -19% | [9]; at 33.0 µM -28% | [9]; at 100.0 µM -42%
active: [1]; [18] 75% | [6]; [18] 75%

CC[N+]1(C)CCC(O)(c2ccc(OC)cc2)C(C(=O)c2ccc(OC)cc2)C1 (stereo unspecified)
active: [3]; [17] 87% | [3]; [18] 95% | [6]; [18] 91%
inactive: [10]; at 1.2 µM -10% | [10]; at 3.7 µM -13% | [10]; at 11.0 µM -22% | [10]; at 33.0 µM -19% | [10]; at 100.0 µM -20% | [11]; at 1.2 µM -69% | [11]; at 3.7 µM -76% | [11]; at 11.0 µM -72% | [11]; at 33.0 µM -62% | [11]; at 100.0 µM -58% | [12]; at 1.2 µM -32% | [12]; at 3.7 µM -32% | [12]; at 11.0 µM -38% | [12]; at 33.0 µM -35% | [12]; at 100.0 µM -23% | [13]; at 1.2 µM -39% | [13]; at 3.7 µM -52% | [13]; at 11.0 µM -54% | [13]; at 33.0 µM -54% | [13]; at 100.0 µM -44% | [14]; at 1.2 µM -24% | [14]; at 3.7 µM -19% | [14]; [17] 24% | [14]; at 11.0 µM -37% | [14]; at 33.0 µM -21% | [14]; [18] 28% | [14]; at 50.0 µM -1.2% | [14]; at 100.0 µM -30% | [1]; at 1.2 µM -63% | [1]; at 3.7 µM -56% | [1]; [17] 7% | [1]; at 11.0 µM -69% | [1]; at 33.0 µM -61% | [1]; [18] 23% | [1]; at 50.0 µM 14.8% | [1]; at 100.0 µM -74% | [2]; at 1.2 µM 6% | [2]; at 3.7 µM 0% | [2]; at 11.0 µM -33% | [2]; at 33.0 µM -3% | [2]; at 100.0 µM -27% | [3]; at 50.0 µM -4.7% | [4]; at 1.2 µM -13% | [4]; at 3.7 µM -3% | [4]; at 11.0 µM -14% | [4]; at 33.0 µM -4% | [4]; at 100.0 µM -20% | [6]; at 1.2 µM -49% | [6]; at 3.7 µM -42% | [6]; [17] 35% | [6]; at 11.0 µM -61% | [6]; at 33.0 µM -52% | [6]; at 50.0 µM 8.55% | [6]; at 100.0 µM -68% | [15]; at 1.2 µM -21% | [15]; at 3.7 µM -15% | [15]; at 11.0 µM -14% | [15]; at 33.0 µM -16% | [15]; at 100.0 µM -22% | [16]; at 1.2 µM -78% | [16]; at 3.7 µM -64% | [16]; at 11.0 µM -16% | [16]; at 33.0 µM -55% | [16]; at 100.0 µM -62% | [7]; at 1.2 µM -10% | [7]; at 3.7 µM -37% | [7]; at 11.0 µM -49% | [7]; at 33.0 µM -44% | [7]; at 100.0 µM -50% | [8]; [17] 25% | [8]; [18] 29% | [8]; at 50.0 µM 6.75% | [9]; at 1.2 µM -7% | [9]; at 3.7 µM -17% | [9]; at 11.0 µM -13% | [9]; at 33.0 µM -23% | [9]; at 100.0 µM -23%

CNC(=O)OCc1c(COC(=O)NC)c(-c2ccc(Cl)cc2)n2c1CCC2
inactive: [10]; at 1.2 µM -19% | [10]; at 3.7 µM -31% | [10]; at 11.0 µM -28% | [10]; at 33.0 µM -22% | [10]; at 100.0 µM 69% | [11]; at 1.2 µM -37% | [11]; at 3.7 µM -31% | [11]; at 11.0 µM -43% | [11]; at 33.0 µM -47% | [12]; at 1.2 µM -21% | [12]; at 3.7 µM -23% | [12]; at 11.0 µM -16% | [12]; at 33.0 µM -25% | [12]; at 100.0 µM -26% | [13]; at 1.2 µM -47% | [13]; at 3.7 µM -55% | [13]; at 11.0 µM -49% | [13]; at 33.0 µM -17% | [14]; at 1.2 µM -34% | [14]; at 3.7 µM -42% | [14]; [17] 21% | [14]; at 11.0 µM -40% | [14]; at 33.0 µM -30% | [14]; [18] 11% | [14]; at 50.0 µM 56.3% | [1]; at 1.2 µM -55% | [1]; at 3.7 µM -41% | [1]; [17] 0% | [1]; at 11.0 µM -37% | [1]; at 33.0 µM -36% | [1]; [18] 6% | [1]; at 50.0 µM 44.7% | [2]; at 1.2 µM -34% | [2]; at 3.7 µM -31% | [2]; at 11.0 µM -39% | [2]; at 33.0 µM 2% | [3]; [17] 33% | [3]; [18] 69% | [3]; at 50.0 µM 57.5% | [4]; at 1.2 µM -21% | [4]; at 3.7 µM -1% | [4]; at 11.0 µM -9% | [4]; at 33.0 µM -6% | [5]; [17] 30% | [5]; [18] 38% | [6]; at 1.2 µM -53% | [6]; at 3.7 µM -69% | [6]; [17] 36% | [6]; at 11.0 µM -55% | [6]; at 33.0 µM -17% | [6]; [18] 33% | [6]; at 50.0 µM 23% | [15]; at 1.2 µM -31% | [15]; at 3.7 µM -11% | [15]; at 11.0 µM -26% | [15]; at 33.0 µM -10% | [8]; [17] 4% | [8]; [18] 5% | [9]; at 1.2 µM -28% | [9]; at 3.7 µM -30% | [9]; at 11.0 µM -53% | [9]; at 33.0 µM -42%
active: [11]; at 100.0 µM 84% | [13]; at 100.0 µM 98% | [14]; at 100.0 µM 97% | [1]; at 100.0 µM 87% | [2]; at 100.0 µM 98% | [4]; at 100.0 µM 94% | [5]; at 50.0 µM 84% | [6]; at 100.0 µM 94% | [15]; at 100.0 µM 97% | [8]; at 50.0 µM 74.3% | [9]; at 100.0 µM 97%
